Laboratory results: PubChem BioAssay (NCATS)
Results filed as inconclusive are left out. The source made the active and inactive calls. Unless noted, the call rests on the fitted dose curve; in most records, active means well fitted curve in the direction sought with a large enough effect; inconclusive means small, poorly fitted or top-dose-only effect, or another doubt; inactive means no such curve, though single readings can be large; an effect the other way counts as inactive or inconclusive.

Legend:
[1] = biological target: Rap guanine nucleotide exchange factor 3 (Homo sapiens) (UniProt O95398); assay: Confirmatory qHTS for antagonist of cAMP-regulated guanine nucleotide exchange factor 3 (EPAC1) (AID 1645880); settings: EPAC1 Rap1B-BODIPY-GDP exchange, fluorescence; activity, negative = inhibition: at 115 µM (top of the series); further: nearly all actives have a fitted effect of over 55% in size; further: potency means the concentration at half of the fitted maximal effect;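 on activity, negative = inhibition: plate controls were DMSO only for no effect and full effect of the ATA control for full effect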
Rap guanine nucleotide exchange factor 3 (Homo sapiens), sequence (O95398 whole entry, looked up): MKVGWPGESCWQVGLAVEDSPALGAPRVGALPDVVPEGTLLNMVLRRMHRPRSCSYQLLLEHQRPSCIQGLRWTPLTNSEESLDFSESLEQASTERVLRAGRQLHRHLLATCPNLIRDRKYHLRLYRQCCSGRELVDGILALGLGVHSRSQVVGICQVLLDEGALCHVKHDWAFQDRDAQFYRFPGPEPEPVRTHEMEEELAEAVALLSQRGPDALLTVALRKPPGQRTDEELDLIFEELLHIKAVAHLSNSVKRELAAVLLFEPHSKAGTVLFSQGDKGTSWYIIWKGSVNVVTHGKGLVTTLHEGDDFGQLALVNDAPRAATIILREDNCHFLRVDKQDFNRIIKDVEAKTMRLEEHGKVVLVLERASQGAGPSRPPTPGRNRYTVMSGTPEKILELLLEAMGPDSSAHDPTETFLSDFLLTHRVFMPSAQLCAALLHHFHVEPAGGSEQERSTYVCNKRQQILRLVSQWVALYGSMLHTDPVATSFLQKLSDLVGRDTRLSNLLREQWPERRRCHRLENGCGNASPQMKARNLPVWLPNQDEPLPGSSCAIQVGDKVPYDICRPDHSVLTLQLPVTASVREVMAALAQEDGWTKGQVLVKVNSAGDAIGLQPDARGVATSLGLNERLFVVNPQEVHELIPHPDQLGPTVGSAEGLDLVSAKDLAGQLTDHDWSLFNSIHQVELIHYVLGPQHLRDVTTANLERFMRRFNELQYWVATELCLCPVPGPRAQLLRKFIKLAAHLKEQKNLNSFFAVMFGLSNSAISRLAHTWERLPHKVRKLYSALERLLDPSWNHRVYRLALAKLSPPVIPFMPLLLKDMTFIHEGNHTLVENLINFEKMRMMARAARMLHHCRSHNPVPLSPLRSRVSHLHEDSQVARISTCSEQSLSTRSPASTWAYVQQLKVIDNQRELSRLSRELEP
Method in brief: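 Nucleotide exchange uses 100 nM EPAC1, 250 nM RAP1B-BODIPY-GDP and 50 uM GDP, with compounds in a concentration-titration series. After 5 min at room temperature, fluorescence (480 nm ex/540 nm em) is read every 5 min for 30 min. Data are normalized to control ATA and DMSO.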

[2] = biological target: Rap guanine nucleotide exchange factor 3 (Homo sapiens) (UniProt O95398); assay: Confirmatory qHTS for agonist of cAMP-regulated guanine nucleotide exchange factor 3 (EPAC1) (AID 1645881); further: nearly all actives have a fitted effect of over 75% in size; further: potency means the concentration at half of the fitted maximal effect;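 on activation: EPAC1 catalysed release of BODIPY-GDP from Rap1B seen as fluorescence loss; 100% = effect of cAMP agonist control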
[3] = biological target: Rap guanine nucleotide exchange factor 4 (Homo sapiens) (UniProt Q8WZA2); assay: Confirmatory qHTS for agonist of cAMP-regulated guanine nucleotide exchange factor 4 (EPAC2) (AID 1645884);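 further: nucleotide exchange releases bodipy-GDP from Rap1 and this lowers its fluorescence; nearly all actives have a fitted effect of over 65% in size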; further: potency means the concentration at half of the fitted maximal effect
Rap guanine nucleotide exchange factor 4 (Homo sapiens), sequence (Q8WZA2 whole entry, looked up): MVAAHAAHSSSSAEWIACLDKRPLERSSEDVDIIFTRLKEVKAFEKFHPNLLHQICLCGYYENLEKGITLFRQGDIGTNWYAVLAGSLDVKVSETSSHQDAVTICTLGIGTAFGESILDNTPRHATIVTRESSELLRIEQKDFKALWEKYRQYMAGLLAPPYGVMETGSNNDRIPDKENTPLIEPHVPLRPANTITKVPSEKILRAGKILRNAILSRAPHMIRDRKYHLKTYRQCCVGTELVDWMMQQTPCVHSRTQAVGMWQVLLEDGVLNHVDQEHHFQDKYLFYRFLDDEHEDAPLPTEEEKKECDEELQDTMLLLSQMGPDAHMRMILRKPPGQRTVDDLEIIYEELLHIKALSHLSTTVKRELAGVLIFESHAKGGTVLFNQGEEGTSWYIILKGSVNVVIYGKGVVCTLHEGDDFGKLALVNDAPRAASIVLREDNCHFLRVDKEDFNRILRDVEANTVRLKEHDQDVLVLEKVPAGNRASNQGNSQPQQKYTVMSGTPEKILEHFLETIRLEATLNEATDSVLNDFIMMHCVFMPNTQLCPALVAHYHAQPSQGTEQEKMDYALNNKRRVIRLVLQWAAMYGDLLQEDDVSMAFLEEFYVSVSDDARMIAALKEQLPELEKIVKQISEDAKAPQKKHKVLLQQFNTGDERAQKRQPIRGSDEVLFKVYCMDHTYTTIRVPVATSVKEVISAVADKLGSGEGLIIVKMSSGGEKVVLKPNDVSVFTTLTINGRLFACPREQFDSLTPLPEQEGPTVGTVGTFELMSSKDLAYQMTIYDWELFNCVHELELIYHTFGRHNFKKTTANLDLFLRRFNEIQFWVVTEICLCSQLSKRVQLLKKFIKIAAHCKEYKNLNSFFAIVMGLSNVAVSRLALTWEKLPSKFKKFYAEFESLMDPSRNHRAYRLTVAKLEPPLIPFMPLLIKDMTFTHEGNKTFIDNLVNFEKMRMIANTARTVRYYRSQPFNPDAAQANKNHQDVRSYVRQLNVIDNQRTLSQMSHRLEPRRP

[4] = biological target: Rap guanine nucleotide exchange factor 3 (Homo sapiens) (UniProt O95398); assay: Counterscreen qHTS for antagonist of cAMP-regulated guanine nucleotide exchange factor 3 (EPAC1) (AID 1645888); further: potency means the concentration at half of the fitted maximal effect;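 on activity change, negative = inhibition: fluorescence loss as bound BODIPY-GDP is released from Rap1B; % of control where 0% means no effect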
Method in brief: (§1)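 Measured: fluorescence of BODIPY-GDP bound to Rap1B, which falls as exchange proceeds. Conditions include 50 uM competing GDP, 5 and 30 min reads, and a later cAMP challenge for antagonist detection.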

[5] = biological target: Rap guanine nucleotide exchange factor 3 (Homo sapiens) (UniProt O95398); assay: Counterscreen qHTS for agonist of cAMP-regulated guanine nucleotide exchange factor 3 (EPAC1) (AID 1645889); further: nearly all actives have a fitted effect of over 40% in size; further: potency means the concentration at half of the fitted maximal effect; on activation: % of control where 0% means no effect
Method in brief: as §1

[6] = biological target: Tumor susceptibility gene 101 protein (Homo sapiens) (UniProt Q99816); assay: qHTS Assay for Iinhibitors of HIV-1 Budding by Blocking the Interaction of PTAP/TSG101: Hit Validation (AID 651600); further: potency means the concentration at half of the fitted maximal effect; nearly all actives have a fitted effect of over 70% in size
Tumor susceptibility gene 101 protein (Homo sapiens), sequence (Q99816 whole entry, looked up, the tested form may be a part): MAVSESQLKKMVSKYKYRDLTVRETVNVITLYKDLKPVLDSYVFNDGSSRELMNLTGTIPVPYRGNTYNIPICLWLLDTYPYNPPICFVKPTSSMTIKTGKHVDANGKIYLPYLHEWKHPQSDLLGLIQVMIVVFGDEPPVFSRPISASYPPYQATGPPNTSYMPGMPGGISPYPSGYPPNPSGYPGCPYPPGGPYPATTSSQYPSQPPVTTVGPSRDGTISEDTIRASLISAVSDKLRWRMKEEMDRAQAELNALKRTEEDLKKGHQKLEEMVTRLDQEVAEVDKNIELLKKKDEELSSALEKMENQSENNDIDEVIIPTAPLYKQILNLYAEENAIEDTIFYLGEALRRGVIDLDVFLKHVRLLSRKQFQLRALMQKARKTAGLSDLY
Method in brief: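 Displacement of a FITC-labeled PTAP-motif peptide (50 nM) from the Tsg101 binding domain (10 uM) was monitored by fluorescence polarization after a 20 min room-temperature incubation.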

[7] = biological target: Cytochrome P450 3A4 (Homo sapiens) (UniProt P08684); assay: qHTS Assay for Activators of Cytochrome P450 3A4 (AID 885); further: nearly all actives have a fitted effect of over 65% in size
Cytochrome P450 3A4 (Homo sapiens), sequence (P08684 whole entry, looked up): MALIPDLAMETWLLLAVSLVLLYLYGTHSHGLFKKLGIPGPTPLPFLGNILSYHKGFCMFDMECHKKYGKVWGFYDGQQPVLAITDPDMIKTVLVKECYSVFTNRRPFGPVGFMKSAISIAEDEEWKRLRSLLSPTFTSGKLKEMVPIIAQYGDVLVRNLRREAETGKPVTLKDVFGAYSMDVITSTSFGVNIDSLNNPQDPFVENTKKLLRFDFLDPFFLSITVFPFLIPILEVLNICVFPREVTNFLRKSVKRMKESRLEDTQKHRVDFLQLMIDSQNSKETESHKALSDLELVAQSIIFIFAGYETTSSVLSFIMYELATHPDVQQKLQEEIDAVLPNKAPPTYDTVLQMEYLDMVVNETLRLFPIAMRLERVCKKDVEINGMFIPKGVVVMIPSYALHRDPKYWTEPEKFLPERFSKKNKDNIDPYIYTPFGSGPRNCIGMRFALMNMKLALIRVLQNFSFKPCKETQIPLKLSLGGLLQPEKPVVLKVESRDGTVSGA
Method in brief: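 Signal was normalized against complete inhibition by 57 uM ketoconazole. The reaction used 20nM CYP3A4 with 25uM Luciferin-PPXE, 10-min compound preincubation and a 60-min NADPH-supported step at RT.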

[8] = biological target: Rap guanine nucleotide exchange factor 4 (Homo sapiens) (UniProt Q8WZA2); assay: Confirmatory qHTS for antagonist of cAMP-regulated guanine nucleotide exchange factor 4 (EPAC2) (AID 1645885); further: nearly all actives have a fitted effect of over 25% in size; further: potency means the concentration at half of the fitted maximal effect
[9] = Confirmation and Secondary Assay for Modulators of Hemoglobin Beta Chain Splicing at IVS2 654 locus (AID 910);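 further: per-well total GFP intensity by laser scanning cytometry after 2-day treatment; % of control where 0% means no effect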
Method in brief: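 HeLa cells stably carrying EGFP interrupted by mutant beta-globin IVS2-654 intron (CMV-driven) were treated with compound for 2 days at 37C; corrected splicing was scored as total peak GFP intensity per well (488 nm excitation, 500-520 nm emission).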

[10] = Confirmation and Secondary Assay for Modulators of Hemoglobin Beta Chain Splicing at IVS2 705 locus (AID 930);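 further: HeLa cells stably expressing the EGFP-705 splicing reporter; % of control where 0% means no effect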
Method in brief: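 HeLa cells stably carrying EGFP interrupted by mutant beta-globin IVS2-705 intron (CMV-driven) were seeded at 500 cells/well, treated next day with compound for 2 days at 37C; corrected splicing restores EGFP, read as total peak GFP intensity per well.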

[11] = biological target: Ubiquitin carboxyl-terminal hydrolase 1 (Homo sapiens) (UniProt O94782); assay: Inhibitors of USP1/UAF1: Pilot qHTS (AID 504865); further: potency means the concentration at half of the fitted maximal effect; nearly all actives have a fitted effect of over 35% in size
Ubiquitin carboxyl-terminal hydrolase 1 (Homo sapiens), sequence (O94782 whole entry, looked up): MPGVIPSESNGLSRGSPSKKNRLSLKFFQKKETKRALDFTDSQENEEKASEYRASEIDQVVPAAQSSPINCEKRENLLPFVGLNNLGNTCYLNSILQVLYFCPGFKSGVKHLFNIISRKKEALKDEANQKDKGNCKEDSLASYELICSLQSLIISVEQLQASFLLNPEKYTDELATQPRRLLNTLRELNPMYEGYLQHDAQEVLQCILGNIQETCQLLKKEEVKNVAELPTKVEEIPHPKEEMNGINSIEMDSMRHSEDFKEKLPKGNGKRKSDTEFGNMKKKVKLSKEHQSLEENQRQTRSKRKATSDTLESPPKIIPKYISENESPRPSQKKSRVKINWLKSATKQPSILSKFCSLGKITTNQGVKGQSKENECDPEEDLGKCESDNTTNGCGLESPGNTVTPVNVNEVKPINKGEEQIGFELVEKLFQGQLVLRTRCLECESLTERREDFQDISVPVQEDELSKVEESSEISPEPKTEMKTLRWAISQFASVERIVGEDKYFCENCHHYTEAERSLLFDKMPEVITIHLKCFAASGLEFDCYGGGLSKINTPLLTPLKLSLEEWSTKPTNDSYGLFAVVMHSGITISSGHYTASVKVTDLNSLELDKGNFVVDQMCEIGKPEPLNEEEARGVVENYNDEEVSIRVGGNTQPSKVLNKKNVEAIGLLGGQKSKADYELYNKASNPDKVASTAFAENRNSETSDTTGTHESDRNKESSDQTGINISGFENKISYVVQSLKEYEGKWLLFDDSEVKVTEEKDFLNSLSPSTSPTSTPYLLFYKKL
Method in brief: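 Kinetic fluorescence assay: 1nM USP1/UAF1, 15 min compound preincubation, then 150nM Ub-Rho; 480/540 nm.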

[12] = biological target: Lysosomal acid glucosylceramidase (Homo sapiens) (UniProt P04062); assay: Glucocerebrosidase-p2 (AID 348; in the data active means potency below about 10 µM; further: potency means the concentration at half of the fitted maximal effect); settings: purified GBA, blue fluorogenic substrate, 40 min
Lysosomal acid glucosylceramidase (Homo sapiens), sequence (P04062 whole entry, looked up): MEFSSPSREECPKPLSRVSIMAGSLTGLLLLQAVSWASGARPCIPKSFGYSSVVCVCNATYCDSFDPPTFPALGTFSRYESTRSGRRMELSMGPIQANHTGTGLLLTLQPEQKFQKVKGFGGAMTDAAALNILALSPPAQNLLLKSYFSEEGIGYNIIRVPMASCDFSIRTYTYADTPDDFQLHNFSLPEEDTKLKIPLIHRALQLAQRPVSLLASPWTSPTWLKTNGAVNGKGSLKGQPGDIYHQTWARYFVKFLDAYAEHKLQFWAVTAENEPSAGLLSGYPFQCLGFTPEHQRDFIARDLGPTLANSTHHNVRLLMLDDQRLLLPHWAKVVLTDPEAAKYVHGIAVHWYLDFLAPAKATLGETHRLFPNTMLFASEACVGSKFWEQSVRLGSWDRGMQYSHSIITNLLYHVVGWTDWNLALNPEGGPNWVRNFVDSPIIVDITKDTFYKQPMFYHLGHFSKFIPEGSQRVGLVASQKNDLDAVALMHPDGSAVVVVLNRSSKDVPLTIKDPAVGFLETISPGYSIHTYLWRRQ
Method in brief: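 Compounds titrated from 0.6 nM upwards against 0.2 nM enzyme in pH 5.9 citric acid/KH2PO4, taurocholate, tween-20; blue fluorogenic substrate 80 uM, 40 min room temperature, stopped and read Ex 365/Em 440 for AC50.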

[13] = AP1 Signaling Pathway (AID 357; active means well fitted curve in either direction with a large enough effect, not every such curve was filed as active;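 further: ME-180 reporter cells stimulated with EGF at its EC50 level; on the % scale 0 is the no-effect control and ±100 the full control effect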); settings: ME-180 AP-1-bla reporter, EGF-induced, beta-lactamase ratio, 5 h; at 7.69 µM (top of the series) unless noted
Method in brief: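 Cells are seeded overnight, exposed to compound titrations and an EC50 level of EGF for 5 hours at 37 °C, then loaded with CCF4 dye for 2.5 hours. Beta-lactamase activity under the AP-1 element is read as a blue/green ratio.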

[14] = NFAT Signaling Pathway (AID 444; active means well fitted curve in either direction with a large enough effect, not every such curve was filed as active;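 further: carbachol stimulus at about its EC50 of 1 µM final; on the % scale 0 is the no-effect control and ±100 the full control effect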); settings: Jurkat NFAT-bla M1, carbachol, beta-lactamase ratio, 5 h; at 7.69 µM (top of the series) unless noted
Method in brief: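 Jurkat cells carrying an NFAT-driven β-lactamase reporter and co-transfected muscarinic M1 receptor were treated with compound plus carbachol (1 uM final, an EC50 level) for 5 h at 37 °C. CCF4 loading followed for 1 h at RT; 460/530 nm ratio gave %activity.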

[15] = Stat Signaling Pathway (AID 446; active means well fitted curve in either direction with a large enough effect, not every such curve was filed as active;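 further: ME-180 cervical cancer cells given 40 pM IL-6 alongside compound; SIE-controlled beta-lactamase reporter measured as 460/530 nm FRET emission ratio; on the % scale 0 is the no-effect control and ±100 the full control effect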)
Method in brief: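 Reporter line: ME-180 cervical carcinoma, SIE-beta-lactamase. Treatment: compound with 40 pM IL-6, 5 hrs, 37 C, in low-serum OPTI-MEM with 10 mM HEPES pH 7.3. Detection: 460/530 nm fluorescence.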

[16] = biological target: Glucocorticoid receptor (Homo sapiens) (UniProt P04150); assay: GR-GFP Redistribution (AID 450;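 active means compounds whose dose series gives a full or clear partial fitted curve of increased nuclear translocation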; further: potency means the concentration at half of the fitted maximal effect); settings: U2OS GR-GFP nuclear translocation, laser cytometry, 2 h
Glucocorticoid receptor (Homo sapiens), sequence (P04150 whole entry, looked up, the tested form may be a part): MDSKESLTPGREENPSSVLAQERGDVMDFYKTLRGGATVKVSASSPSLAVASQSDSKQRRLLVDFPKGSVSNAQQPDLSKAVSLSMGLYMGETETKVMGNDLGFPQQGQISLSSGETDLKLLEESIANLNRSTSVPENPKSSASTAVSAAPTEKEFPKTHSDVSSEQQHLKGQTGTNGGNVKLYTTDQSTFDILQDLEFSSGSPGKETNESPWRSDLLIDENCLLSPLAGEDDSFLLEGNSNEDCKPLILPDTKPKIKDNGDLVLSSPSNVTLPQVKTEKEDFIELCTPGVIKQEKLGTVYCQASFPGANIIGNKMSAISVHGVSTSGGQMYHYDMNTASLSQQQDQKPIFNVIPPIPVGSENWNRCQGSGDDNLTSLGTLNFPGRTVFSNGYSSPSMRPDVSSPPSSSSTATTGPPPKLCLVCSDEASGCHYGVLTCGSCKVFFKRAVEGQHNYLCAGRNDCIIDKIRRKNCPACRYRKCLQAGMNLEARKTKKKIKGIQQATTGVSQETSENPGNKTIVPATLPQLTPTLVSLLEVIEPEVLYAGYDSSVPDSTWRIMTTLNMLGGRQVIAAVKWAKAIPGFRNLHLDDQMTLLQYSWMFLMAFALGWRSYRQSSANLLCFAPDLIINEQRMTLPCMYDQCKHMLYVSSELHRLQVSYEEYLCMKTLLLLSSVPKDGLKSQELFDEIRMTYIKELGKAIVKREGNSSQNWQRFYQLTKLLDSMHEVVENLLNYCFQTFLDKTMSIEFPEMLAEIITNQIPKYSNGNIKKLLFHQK

[17] = biological target: Glucocorticoid receptor (Homo sapiens) (UniProt P04150); assay: GR-EFC Redistribution (AID 451; calls by dose curve; further: potency means the concentration at half of the fitted maximal effect); settings: CHO-K1 GR-EFC translocation, beta-gal luminescence, 2 h
Method in brief: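 CHO-K1 cells stably expressing nuclear-localized β-gal enzyme acceptor and GR fused C-terminally to the enzyme donor fragment; ligand-driven nuclear translocation restores β-gal by complementation. Compounds titrated up to 46 uM final, 2 h at 37 °C; luminescence read.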

[18] = biological target: Mitogen-activated protein kinase 10 (Mus musculus) (UniProt Q61831); assay: JNK3 AlphaScreen Assay (AID 530; active means well fitted curve in either direction with a large enough effect, not every such curve was filed as active;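 further: kinase came from lysate of stimulated human HepG2 cells; signal reports phosphorylation of biotinylated GST-cJun 1-79 at Ser73 with 10 µM ATP; on the % scale 0 is the no-effect control and ±100 the full control effect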)
Method in brief: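 JNK3 came from HepG2 lysates pre-activated with IL-1beta and TNF-alpha and phosphorylated biotinylated GST-cJun (1-79) at 10 uM ATP, pH 7.6, room temperature. Compounds were titrated. AlphaScreen signal used anti-phospho-cJun (Ser73) antibody.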

[19] = biological target: 3',5'-cyclic-AMP phosphodiesterase 4B (Homo sapiens) (UniProt Q07343); assay: qHTS Assay for Inhibitors of PDE-IV (AID 607; active means well fitted activation curve with a large enough effect in the main read-out, with a control signal flat, not every such curve was filed as active; further: % of control where 0% means no effect)
Method in brief: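 Cell-based read-out of cAMP via a modified cyclic nucleotide-gated channel and membrane potential dye (535/590 nm) in HEK293 cells expressing PDE4 endogenously. Compounds tested up to 22.9 uM final; 100 uM RO 20-1724 reference.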

CCOc1ccccc1OCC(=O)Nc1cc(S(=O)(=O)N2CCCCC2)ccc1N1CCN(CC)CC1
inactive: Potency [1] | Potency [2] | Potency [3] | Potency [4] | Potency [5]

COC(=O)c1cn(C(=O)c2ccccc2Cl)c2ccccc12
inactive: Potency [1] | Potency [2] | activation [3] 7.27% [at 17.1 µM, percent relative to cAMP agonist control] | activity change, negative = inhibition [4] -1.26% [at 30.8 µM] | activation [5] 20.7% [at 30.8 µM]

CCOC(=O)c1c(NC(=O)CSc2nnc(C)c(=O)[nH]2)sc(C)c1-c1ccc(C)cc1
inactive: Potency [2] | Potency [3] | Potency [5]
active: Potency [1] 75.7 µM

Oc1[nH]c2ccc(Br)cc2c1N=Nc1ccc(F)cc1
active: Potency [6] 10.3 µM | Potency [1] 84.9 µM | Potency [4] 70.8 µM
inactive: Potency [2] | Potency [3] | Potency [5]

C=CCn1c(SCc2cc([N+](=O)[O-])cc3c2OCOC3)nc2cc(C(=O)O)ccc2c1=O
active: Potency [1] 75.7 µM
inactive: Potency [2] | Potency [3] | Potency [5]

O=C(N/N=C/c1cc(Cl)c(O)c(Cl)c1)c1cc2c(ccc3ccccc32)o1
inactive: Potency [2] | Potency [3] | Potency [4] | Potency [5]
active: Potency [1] 60.1 µM

O=C1c2cccc3c(N4CCCCC4)ccc(c23)C(=O)N1c1cccc(O)c1
inactive: Potency [1] | Potency [4]
active: Potency [2] 100 µM | Potency [3] 112 µM | Potency [5] 50.1 µM

COc1ccc(C2OCC3(COC(C)=O)C(C)C=C(C)C2C3C)cc1 (centres undefined)
inactive: outcome [7] | Potency [1] | Potency [2] | Potency [3]

CCOC(=O)C1(Cc2ccccc2)C(=O)Nc2ccccc21 (centres undefined)
inactive: Potency [1] | Potency [2] | activation [3] 2.58% [at 17.1 µM, percent relative to cAMP agonist control] | activation [5] 32.7% [at 30.8 µM]

COc1ccc(/C=C2\SC(=S)NC2=O)cc1OS(=O)(=O)c1ccc(NC(C)=O)cc1
active: Potency [1] 37.9 µM
inactive: Potency [2] | Potency [3] | Potency [5]

CN(C)c1ccc(/C=C/c2sc3ccccc3[n+]2CCCCBr)cc1
inactive: Potency [1] | Potency [2] | Potency [8]

COc1cc(C)c2c(=O)cc(-c3ccccc3)oc2c1
inactive: outcome [7] | Potency [9] | Potency [10] | Potency [1] | Potency [2] | Potency [3]

CC(=O)Oc1c2c(c3c(c1CC=C(C)C)O[C@@]14C(=CC5CC1C(C)(C)OC4(C/C=C(\C)C(=O)O)C5=O)C3=O)OC(C)(CCC=C(C)C)C=C2 (some centres undefined)
active: Potency [11] 31.6 µM | Potency [1] 55.9 µM
inactive: outcome [7] | Potency [9] | Potency [10] | Potency [2] | Potency [3]

CCCCN(CCCC)c1ccc(/C=C/c2ccnc3ccccc23)cc1
inactive: Potency [1] | Potency [2] | Potency [8]

COc1ccc(OC)c(/C=C/c2ccnc3ccccc23)c1
inactive: Potency [1] | Potency [2] | activation [3] 0% [at 17.1 µM, percent relative to cAMP agonist control] | activation [5] 14.1% [at 30.8 µM]

Cc1nc(S/C(=C/c2ccc(-c3cc(Cl)ccc3C)o2)C(=O)O)n[nH]1
inactive: Potency [2] | Potency [3] | Potency [5]
active: Potency [1] 26.9 µM

COc1ncc2nc(-c3ccccc3)c(=O)n(Cc3cccs3)c2n1
inactive: Potency [12] > 11.4 µM | activity change, negative = inhibition [13] 3.51% | activity change, negative = inhibition [14] -14.6% | outcome [15] | Potency [16] > 9.22 µM | Potency [17] > 46 µM | Potency [18] | Potency [19] | Potency [1] | Potency [2] | Potency [3]

O=C(CCn1c(=O)oc2ccccc21)N(Cc1ccccc1)c1ccccc1
inactive: Potency [1] | Potency [2] | Potency [8]

O=C(c1ccco1)N1N=C2CCCCCC2C1(O)C(F)(F)F (centres undefined)
inactive: Potency [1] | Potency [2] | Potency [3] | Potency [5]

C=Nc1ccc(/C=C/c2ccnc3ccccc23)cc1
inactive: Potency [1] | Potency [2] | Potency [8]

COc1cc(Br)cc(C(=O)N2CCc3ccccc32)c1OC
inactive: Potency [1] | Potency [2] | Potency [3] | Potency [5]

COc1ccc(NS(=O)(=O)c2cc(N)ccc2N2CCCCC2)cc1
inactive: Potency [1] | Potency [2] | Potency [3] | Potency [5]

CC(C)(C)NC(=O)C(c1ccc(C(F)(F)F)cc1)n1c(=O)c(-c2ccco2)nc2ccccc21 (centres undefined)
active: Potency [1] 75.7 µM
inactive: Potency [2] | Potency [3] | Potency [5]

Cc1cccc(Cn2c(C)nc3c(N)c(C)c(C)cc32)c1
inactive: Potency [1] | Potency [2] | Potency [3] | Potency [5]

O=C(O)CSCC(=O)N(Cc1ccccc1)c1nc(-c2ccccc2)c(-c2ccccc2)s1
inactive: Potency [2]
active: Potency [1] 67.5 µM | Potency [8] 67.5 µM

COc1ccc2c(c1)CCC1(C)CC(=O)C(Br)=C21 (centres undefined)
inactive: Potency [1] | Potency [2] | Potency [3] | Potency [5]

CC(=O)c1cccc(NC(=O)Cn2cc(C(=O)c3cccc(Cl)c3)c(=O)c3ccc(C)nc32)c1
inactive: Potency [1] | Potency [2] | outcome [8] inactive [at 12.7 µM]

O=C1C=C(c2ccccc2)C(c2ccccc2)C1 (centres undefined)
inactive: Potency [1] | Potency [2] | Potency [3] | Potency [5]
